# Where “and” joins values, the source holds several entries; their conditions need not be identical. Equal entries are not always repeated. The whole screen tested about 5,500 compounds, of which about 2,000 (36%) were called active. Not shown: some 18% with an inconclusive outcome. This is one part of the list. Unmarked numbers belong to inactive results. Cut-off read from the data, not from the text of the source: active = normalized growth mostly below about 0.91 (no sharp cut-off); inconclusive = no clear call, values can overlap the other calls; inactive = mostly above about 0.92.
# Assay: chemical genetic growth profiling, strain panel (AID 1159580);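 note: tested at 20 µM; growth read once vehicle control cultures reached saturation at 30 °C; 1 = growth at the plate median or of vehicle wells; lower values mean less growth of the strain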
# Settings: growth OD
# [1] = S. cerevisiae deletion strains, locus YAL013W, strain DEP1, stronger effect = lower value
# [2] = S. cerevisiae deletion strains, locus YAL040C, strain CLN3, stronger effect = lower value
# [3] = S. cerevisiae deletion strains, locus YCL061C, strain MRC1 (second series), stronger effect = lower value
# [4] = S. cerevisiae deletion strains, locus YDR150W, strain NUM1, stronger effect = lower value
# [5] = S. cerevisiae deletion strains, locus YDR363W, strain ESC2, stronger effect = lower value
# [6] = S. cerevisiae deletion strains, locus YER002W, strain NOP16, stronger effect = lower value
# [7] = S. cerevisiae deletion strains, locus YGR078C, strain PAC10, stronger effect = lower value
# [8] = S. cerevisiae deletion strains, locus YJR075W, strain HOC1, stronger effect = lower value
# [9] = S. cerevisiae deletion strains, locus YNL175C, strain NOP13, stronger effect = lower value
# [10] = S. cerevisiae deletion strains, locus YNL197C, strain WHI3, stronger effect = lower value
# [11] = S. cerevisiae deletion strains, locus YNL224C, strain SQS1, stronger effect = lower value
# [12] = S. cerevisiae deletion strains, locus YNL322C, strain KRE1, stronger effect = lower value
# [13] = S. cerevisiae deletion strains, locus YOR083W, strain WHI5 (second series), stronger effect = lower value
# [14] = S. cerevisiae deletion strains, locus YMR263W, strain SAP30, stronger effect = lower value
# [15] = S. cerevisiae deletion strains, locus YNL128W, strain TEP1, stronger effect = lower value
# [16] = S. cerevisiae deletion strains, locus YNL153C, strain GIM3, stronger effect = lower value
smiles,measurement,setting,value
NC(N)=Nc1ccc2[nH]c3c(c2c1)C[C@@]1(O)[C@H]2Cc4ccc(O)c5c4[C@@]1(CCN2CC1CC1)[C@H]3O5,normalized growth,[1],1.02
same,normalized growth,[2],1.07
same,normalized growth,[3],0.991
same,normalized growth,[4],0.986
same,normalized growth,[5],1.04
same,normalized growth,[6],1.01
same,normalized growth,[7],0.991
same,normalized growth,[8],1.01
same,normalized growth,[9],0.998
same,normalized growth,[10],0.985
same,normalized growth,[11],1
same,normalized growth,[12],1.03
same,normalized growth,[13],0.97
Oc1ccc(C2CNCc3sccc32)cc1O (stereo not drawn),normalized growth,[2],1.01
same,normalized growth,[3],0.962
same,normalized growth,[5],0.999
same,normalized growth,[6],1
same,normalized growth,[7],0.998
same,normalized growth,[14],1
same,normalized growth,[15],1.01
same,normalized growth,[16],0.963
same,normalized growth,[9],0.995
same,normalized growth,[10],0.995
same,normalized growth,[11],1
same,normalized growth,[12],0.892 (active)
same,normalized growth,[13],1
CCN(CC)CCNC(=O)COc1ccc(OC)cc1,normalized growth,[1],1
same,normalized growth,"S. cerevisiae deletion strains, locus YBR021W, strain FUR4, stronger effect = lower value",1.01
same,normalized growth,"S. cerevisiae deletion strains, locus YBR229C, strain ROT2, stronger effect = lower value",0.995
same,normalized growth,"S. cerevisiae deletion strains, locus YCL029C, strain bik1, stronger effect = lower value",0.983
same,normalized growth,"S. cerevisiae deletion strains, locus YDL035C, strain GPR1, stronger effect = lower value",1.02
same,normalized growth,"S. cerevisiae deletion strains, locus YDL074C, strain BRE1, stronger effect = lower value",0.989
same,normalized growth,"S. cerevisiae deletion strains, locus YDL101C, strain DUN1, stronger effect = lower value",0.993
same,normalized growth,"S. cerevisiae deletion strains, locus YDL134C, strain PPH21, stronger effect = lower value",1.01
same,normalized growth,"S. cerevisiae deletion strains, locus YDL185W, strain tfp1, stronger effect = lower value",0.964
same,normalized growth,"S. cerevisiae deletion strains, locus YDL192W, strain arf1, stronger effect = lower value",0.995
same,normalized growth,"S. cerevisiae deletion strains, locus YDR101C, strain arx1, stronger effect = lower value",0.973
same,normalized growth,[4],0.993
same,normalized growth,"S. cerevisiae deletion strains, locus YDR162C, strain NBP2, stronger effect = lower value",1.01
same,normalized growth,"S. cerevisiae deletion strains, locus YDR318W, strain mcm21, stronger effect = lower value",0.988
same,normalized growth,"S. cerevisiae deletion strains, locus YDR388W, stronger effect = lower value",0.997
same,normalized growth,"S. cerevisiae deletion strains, locus YDR502C, strain sam2, stronger effect = lower value",1.01
same,normalized growth,"S. cerevisiae deletion strains, locus YEL061C, strain CIN8, stronger effect = lower value",1
same,normalized growth,"S. cerevisiae deletion strains, locus YER110C, stronger effect = lower value",0.989
same,normalized growth,"S. cerevisiae deletion strains, locus YER155C, strain BEM2, stronger effect = lower value",0.998
same,normalized growth,"S. cerevisiae deletion strains, locus YER167W, strain BCK2, stronger effect = lower value",1.01
same,normalized growth,"S. cerevisiae deletion strains, locus YGL078C, strain dbp3, stronger effect = lower value",0.997
same,normalized growth,"S. cerevisiae deletion strains, locus YGL086W, strain mad1, stronger effect = lower value",1.02
same,normalized growth,"S. cerevisiae deletion strains, locus YGL248W, strain PDE1, stronger effect = lower value",0.995
same,normalized growth,[7],0.992
same,normalized growth,"S. cerevisiae deletion strains, locus YGR135W, strain pre9, stronger effect = lower value",1.01
same,normalized growth,"S. cerevisiae deletion strains, locus YGR229C, strain SMI1, stronger effect = lower value",1.01
same,normalized growth,"S. cerevisiae deletion strains, locus YGR252W, strain gcn5, stronger effect = lower value",1.15
same,normalized growth,"S. cerevisiae deletion strains, locus YHR030C, strain SLT2, stronger effect = lower value",0.995 and 0.975
same,normalized growth,"S. cerevisiae deletion strains, locus YHR079C, strain IRE1 (second series), stronger effect = lower value",0.986
same,normalized growth,"S. cerevisiae deletion strains, locus YHR079C, strain IRE1, stronger effect = lower value",0.965
same,normalized growth,"S. cerevisiae deletion strains, locus YHR094C, strain hxt1, stronger effect = lower value",0.981
same,normalized growth,"S. cerevisiae deletion strains, locus YHR129C, strain ARP1, stronger effect = lower value",0.994
same,normalized growth,"S. cerevisiae deletion strains, locus YHR200W, strain rpn10, stronger effect = lower value",0.989
same,normalized growth,"S. cerevisiae deletion strains, locus YIL066C, strain RNR3, stronger effect = lower value",0.999
same,normalized growth,"S. cerevisiae deletion strains, locus YIL073C, strain SPO22, stronger effect = lower value",0.974
same,normalized growth,"S. cerevisiae deletion strains, locus YIL125W, strain kgd1, stronger effect = lower value",1
same,normalized growth,"S. cerevisiae deletion strains, locus YIR030C, strain dcg1, stronger effect = lower value",0.999
same,normalized growth,"S. cerevisiae deletion strains, locus YJL095W, strain BCK1, stronger effect = lower value",0.983 and 0.978
same,normalized growth,"S. cerevisiae deletion strains, locus YJL134W, strain LCB3, stronger effect = lower value",0.994
same,normalized growth,"S. cerevisiae deletion strains, locus YJL168C, strain set2, stronger effect = lower value",0.981
same,normalized growth,"S. cerevisiae deletion strains, locus YJL187C, strain SWE1 (second series), stronger effect = lower value",0.984
same,normalized growth,"S. cerevisiae deletion strains, locus YJR043C, strain POL32, stronger effect = lower value",0.971
same,normalized growth,"S. cerevisiae deletion strains, locus YJR066W, strain TOR1, stronger effect = lower value",0.939
same,normalized growth,[8],0.983
same,normalized growth,"S. cerevisiae deletion strains, locus YKL009W, strain mrt4, stronger effect = lower value",1.02
same,normalized growth,"S. cerevisiae deletion strains, locus YKL068W, stronger effect = lower value",0.983
same,normalized growth,"S. cerevisiae deletion strains, locus YKL085W, strain MDH1 (second series), stronger effect = lower value",0.981
same,normalized growth,"S. cerevisiae deletion strains, locus YKL085W, strain MDH1, stronger effect = lower value",0.981
same,normalized growth,"S. cerevisiae deletion strains, locus YKL190W, strain CNB1, stronger effect = lower value",0.997
same,normalized growth,"S. cerevisiae deletion strains, locus YKR001C, strain vps1, stronger effect = lower value",1.02
same,normalized growth,"S. cerevisiae deletion strains, locus YLR039C, strain RIC1, stronger effect = lower value",1.06
same,normalized growth,"S. cerevisiae deletion strains, locus YLR058C, strain SHM2, stronger effect = lower value",1
same,normalized growth,"S. cerevisiae deletion strains, locus YLR102C, strain apc9, stronger effect = lower value",0.991
same,normalized growth,"S. cerevisiae deletion strains, locus YLR113W, strain HOG1, stronger effect = lower value",0.969
same,normalized growth,"S. cerevisiae deletion strains, locus YLR262C, strain YPT6, stronger effect = lower value",1.05
same,normalized growth,"S. cerevisiae deletion strains, locus YLR268W, strain sec22, stronger effect = lower value",0.96
same,normalized growth,"S. cerevisiae deletion strains, locus YLR330W, strain CHS5, stronger effect = lower value",0.989
same,normalized growth,"S. cerevisiae deletion strains, locus YLR342W, strain FKS1 (second series), stronger effect = lower value",1.06
same,normalized growth,"S. cerevisiae deletion strains, locus YLR371W, strain rom2, stronger effect = lower value",0.99
same,normalized growth,"S. cerevisiae deletion strains, locus YLR418C, strain cdc73, stronger effect = lower value",1.01
same,normalized growth,"S. cerevisiae deletion strains, locus YML016C, strain PPZ1, stronger effect = lower value",1.01
same,normalized growth,"S. cerevisiae deletion strains, locus YML032C, strain rad52, stronger effect = lower value",0.97
same,normalized growth,"S. cerevisiae deletion strains, locus YML124C, strain tub3, stronger effect = lower value",0.996
same,normalized growth,"S. cerevisiae deletion strains, locus YMR078C, strain ctf18, stronger effect = lower value",0.978
same,normalized growth,"S. cerevisiae deletion strains, locus YMR223W, strain ubp8, stronger effect = lower value",1.04
same,normalized growth,[14],0.982
same,normalized growth,"S. cerevisiae deletion strains, locus YMR307W, strain GAS1, stronger effect = lower value",1.05
same,normalized growth,"S. cerevisiae deletion strains, locus YNL067W, strain RPL9B, stronger effect = lower value",0.97
same,normalized growth,[15],0.994
same,normalized growth,[16],0.988
same,normalized growth,"S. cerevisiae deletion strains, locus YNL183C, strain NPR1, stronger effect = lower value",0.937
same,normalized growth,"S. cerevisiae deletion strains, locus YNL233W, strain BNI4, stronger effect = lower value",1.01
same,normalized growth,"S. cerevisiae deletion strains, locus YNL250W, strain rad50, stronger effect = lower value",0.993
same,normalized growth,"S. cerevisiae deletion strains, locus YNL271C, strain bni1, stronger effect = lower value",0.987
same,normalized growth,"S. cerevisiae deletion strains, locus YNL298W, strain CLA4, stronger effect = lower value",0.993
same,normalized growth,"S. cerevisiae deletion strains, locus YNL307C, strain MCK1, stronger effect = lower value",0.999
same,normalized growth,[12],0.992
same,normalized growth,"S. cerevisiae deletion strains, locus YNR052C, strain pop2, stronger effect = lower value",0.984
same,normalized growth,"S. cerevisiae deletion strains, locus YOL006C, strain TOP1, stronger effect = lower value",1.01
same,normalized growth,"S. cerevisiae deletion strains, locus YOL012C, strain htz1",0.754
same,normalized growth,"S. cerevisiae deletion strains, locus YOL147C, strain pex11, stronger effect = lower value",0.997
same,normalized growth,"S. cerevisiae deletion strains, locus YOR061W, strain CKA2, stronger effect = lower value",1.01
same,normalized growth,"S. cerevisiae deletion strains, locus YOR069W, strain VPS5, stronger effect = lower value",0.998
same,normalized growth,"S. cerevisiae deletion strains, locus YOR136W, strain idh2, stronger effect = lower value",1.01
same,normalized growth,"S. cerevisiae deletion strains, locus YOR144C, strain elg1, stronger effect = lower value",0.998
same,normalized growth,"S. cerevisiae deletion strains, locus YOR184W, strain ser1, stronger effect = lower value",0.983
same,normalized growth,"S. cerevisiae deletion strains, locus YOR231W, strain MKK1, stronger effect = lower value",0.964
same,normalized growth,"S. cerevisiae deletion strains, locus YOR316C, strain cot1, stronger effect = lower value",0.981
same,normalized growth,"S. cerevisiae deletion strains, locus YPL055C, strain LGE1, stronger effect = lower value",0.949
same,normalized growth,"S. cerevisiae deletion strains, locus YPL241C, strain CIN2, stronger effect = lower value",1.01
same,normalized growth,"S. cerevisiae deletion strains, locus YPL256C, strain CLN2, stronger effect = lower value",0.972
same,normalized growth,"S. cerevisiae deletion strains, locus YPR119W, strain clb2, stronger effect = lower value",0.99
same,normalized growth,"S. cerevisiae deletion strains, locus YPR141C, strain kar3, stronger effect = lower value",0.992
same,normalized growth,"S. cerevisiae deletion strains, locus YPR163C, strain tif3, stronger effect = lower value",0.994
same,normalized growth,"S. cerevisiae deletion strains, locus YPR167C, strain met16, stronger effect = lower value",0.975
same,normalized growth,"S. cerevisiae deletion strains, strain wtn01, stronger effect = lower value",0.962
same,normalized growth,"S. cerevisiae strains, strain wild type, stronger effect = lower value",1

# Source: PubChem BioAssay AID1159580 (chemical genetic matrix, 2015)
